Results filed as inconclusive are left out. Active and inactive are the calls of the source. Unless noted, the call rests on the fitted dose curve; in most records, active means well fitted curve in the direction sought with a large enough effect; inconclusive means small, poorly fitted or top-dose-only effect, or another doubt; inactive means no such curve, though single readings can be large; an effect the other way counts as inactive or inconclusive.
How the values were obtained:
[1] = target: Lysosomal acid glucosylceramidase (Homo sapiens) (UniProt P04062); experiment: Glucocerebrosidase-p2 (AID 348; in the data active means potency below about 10 µM; further: potency means the concentration at half of the fitted maximal effect); settings: purified GBA, blue fluorogenic substrate, 40 min
Procedure, shortened: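 Normal human glucocerebrosidase (0.2 nM) with blue fluorogenic substrate (80 uM final) in citrate/phosphate pH 5.9 with 10mM sodium taurocholate, 0.01% tween-20; 40 min RT, NaOH/glycine stop; fluorescence Ex 365/Em 440; AC50 from a titration from 0.6 nM upwards.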

[2] = AP1 Signaling Pathway (AID 357; active means well fitted curve in either direction with a large enough effect, not every such curve was filed as active;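 further: ME-180 reporter cells stimulated with EGF at its EC50 level; on the % scale 0 is the no-effect control and ±100 the full control effect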); settings: ME-180 AP-1-bla reporter, EGF-induced, beta-lactamase ratio, 5 h; at 7.69 µM (top of the series) unless noted
Procedure, shortened: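 Read-out was the 460nm/530nm emission ratio (excitation 405nm) after CCF4 loading for 2.5 hours at room temperature. Cells carried an AP-1-driven beta-lactamase reporter, were stimulated with EC50 EGF plus compound for 5 hours, and AC50 values came from titrations.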

[3] = target: Cytochrome P450 1A2 (Homo sapiens) (UniProt P05177); experiment: p450-cyp1a2 (AID 410; calls by dose curve; further: potency means the concentration at half of the fitted maximal effect); settings: recombinant CYP1A2, luciferin-ME demethylation, luminescence; series mostly up to 57 µM
Procedure, shortened: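 O-Demethylation of luciferin 6' methyl ether by human CYP1A2 is monitored as luciferase luminescence. Substrate sits at Km (100uM); enzyme is 20nM. Values are scaled to 57 uM furafylline as maximal inhibition.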

[4] = NFAT Signaling Pathway (AID 444; active means well fitted curve in either direction with a large enough effect, not every such curve was filed as active;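 further: carbachol stimulus at about its EC50 of 1 µM final; on the % scale 0 is the no-effect control and ±100 the full control effect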); settings: Jurkat NFAT-bla M1, carbachol, beta-lactamase ratio, 5 h; at 7.69 µM (top of the series) unless noted
Procedure, shortened: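 Jurkat cells with NFAT-driven β-lactamase reporter and co-expressed M1 receptor, stimulated with carbachol (final 1 uM, ~EC50), compound titration, 5 h at 37 °C. CCF4 loaded 1 h at RT; 460/530 nm ratio gave %activity and AC50.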

[5] = Stat Signaling Pathway (AID 446; active means well fitted curve in either direction with a large enough effect, not every such curve was filed as active;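 further: ME-180 cervical cancer cells given 40 pM IL-6 alongside compound; SIE-controlled beta-lactamase reporter measured as 460/530 nm FRET emission ratio; on the % scale 0 is the no-effect control and ±100 the full control effect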); settings: ME-180 (cervical carcinoma) SIE beta-lactamase reporter, IL-6 stimulated, 5 h; at 7.69 µM (top of the series) unless noted
Procedure, shortened: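 FRET read-out (405 nm excitation, 460/530 nm emission) of a beta-lactamase reporter under a STAT-inducible element in ME-180 cervical carcinoma cells. Cells with compound receive 40 pM IL-6 for 5 h. Values are normalised to AC90 stimulation and AC90 JAK-inhibitor controls.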

[6] = target: Glucocorticoid receptor (Homo sapiens) (UniProt P04150); experiment: GR-GFP Redistribution (AID 450;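 active means compounds whose dose series gives a full or clear partial fitted curve of increased nuclear translocation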; further: potency means the concentration at half of the fitted maximal effect); settings: U2OS GR-GFP nuclear translocation, laser cytometry, 2 h
[7] = target: Glucocorticoid receptor (Homo sapiens) (UniProt P04150); experiment: GR-EFC Redistribution (AID 451; calls by dose curve; further: potency means the concentration at half of the fitted maximal effect); settings: CHO-K1 GR-EFC translocation, beta-gal luminescence, 2 h
Procedure, shortened: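 CHO-K1 cells expressing nuclear EA and GR-ED fragments of b-gal; compounds titrated up to 46 uM final, 2 h at 37 C. GR nuclear translocation read as complemented b-gal luminescence after 1 h RT detection.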

[8] = target: Mitogen-activated protein kinase 10 (Mus musculus) (UniProt Q61831); experiment: JNK3 AlphaScreen Assay (AID 530; active means well fitted curve in either direction with a large enough effect, not every such curve was filed as active;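 further: kinase came from lysate of stimulated human HepG2 cells; signal reports phosphorylation of biotinylated GST-cJun 1-79 at Ser73 with 10 µM ATP; on the % scale 0 is the no-effect control and ±100 the full control effect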); settings: JNK3 lysate, c-Jun phosphorylation; series mostly up to 57.1 µM
Procedure, shortened: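 Activity was read by AlphaScreen after JNK3-containing HepG2 lysate (cytokine pre-activated) phosphorylated biotinylated GST-cJun with 10 uM ATP at room temperature. Phospho-Ser73 cJun antibody with Protein-A acceptor beads provided detection.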

[9] = target: 3',5'-cyclic-AMP phosphodiesterase 4B (Homo sapiens) (UniProt Q07343); experiment: qHTS Assay for Inhibitors of PDE-IV (AID 607; active means well fitted activation curve with a large enough effect in the main read-out, with a control signal flat, not every such curve was filed as active; further: % of control where 0% means no effect); settings: HEK293 ACTOne CNG channel cells, membrane potential fluorescence; series mostly up to 22.9 µM
Procedure, shortened: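 Cell-based read-out of cAMP via a modified cyclic nucleotide-gated channel and membrane potential dye (535/590 nm) in HEK293 cells expressing PDE4 endogenously. Compounds tested up to 22.9 uM final; 100 uM RO 20-1724 reference.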

[10] = Confirmation and Secondary Assay for Modulators of Hemoglobin Beta Chain Splicing at IVS2 654 locus (AID 910); settings: HeLa EGFP-654 splicing reporter, GFP fluorescence, 48 h; series mostly up to 38.3 µM;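 further: HeLa cells stably carrying EGFP split by mutant beta-globin IVS2-654 intron; % of control where 0% means no effect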
Procedure, shortened: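 HeLa cells stably expressing EGFP interrupted by β-globin IVS2-654 intron, seeded overnight in Opti-MEM/2% FCS, then treated 2 days at 37 °C. Restored splicing read as total peak GFP intensity per well by laser scanning cytometry (488 nm excitation, 500–520 nm emission); 500 nM antisense PNA as control.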

[11] = Confirmation and Secondary Assay for Modulators of Hemoglobin Beta Chain Splicing at IVS2 705 locus (AID 930); settings: HeLa EGFP-705 splicing reporter, GFP fluorescence, 48 h; series mostly up to 38.3 µM;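 further: HeLa cells stably expressing the EGFP-705 splicing reporter; GFP fluorescence per well restored by corrected splicing of the IVS2-705 intron in EGFP; % of control where 0% means no effect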
Procedure, shortened: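 HeLa IVS2-705 EGFP reporter cells, 500/well, compound 2 d at 37C; correct splicing yields fluorescent EGFP. Control: 500 nM antisense PNA. Read-out: total peak GFP intensity.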

[12] = qHTS Assay for Lipid Storage Modulators (AID 1519; calls by dose curve); settings: Drosophila S3 cells, BODIPY lipid droplet/cell ratio, laser cytometry, cells loaded with oleic acid; for activity change, negative = inhibition: at 57.5 µM (top of the series)
Procedure, shortened: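 Cells seeded at 5,000 per well were treated with compounds over a concentration series and loaded with oleic acid (400 uM, as added). Lipid droplet fluorescence (488 nm excitation, 500-530 nm channel) was read by laser-scanning cytometry and normalized to 20 uM Triacsin C.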

[13] = target: Ubiquitin carboxyl-terminal hydrolase 1 (Homo sapiens) (UniProt O94782); experiment: Inhibitors of USP1/UAF1: Pilot qHTS (AID 504865); settings: purified USP1/UAF1, Ub-rhodamine cleavage fluorescence; series mostly up to 54.9 µM; further: nearly all actives have a fitted effect of over 35% in size; further: potency means the concentration at half of the fitted maximal effect
Procedure, shortened: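 1nM USP1/UAF1 + cpd, 15 min RT; start w/ Ub-Rho 150nM final; kinetic FL 480/540 nm, 6 reads q60 s. Buffer 50mM HEPES pH 7.8, 0.5mM EDTA, 1mM TCEP, 0.01% Tween-20, 0.1 mg/ml BSA.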

[14] = Primary qHTS for small molecule stabilizers of the endoplasmic reticulum resident proteome: Secreted ER Calcium Modulated Protein (SERCaMP) assay (AID 1508630); settings: SH-SY5Y GLuc-SERCaMP (Gaussia luciferase released on ER calcium loss) secretion, thapsigargin, luminescence; series mostly up to 38.4 µM; further: on the % scale 0 is the no-effect control and ±100 the full control effect
Procedure, shortened: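 The SH-SY5Y reporter protocol was run at 3 concentrations up to 38.3 uM (primary) or 11 concentrations (follow-up): 16 h compound, 100 nM thapsigargin for 4 h, then extracellular luciferase luminescence.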

[15] = target: Cytochrome P450 2C19 (Homo sapiens) (UniProt P33261); experiment: qHTS Assay for Inhibitors and Substrates of Cytochrome P450 2C19 (AID 899); settings: recombinant CYP2C19, luciferin-H EGE luminescence; series mostly up to 57.1 µM; further: potency means the concentration at half of the fitted maximal effect; nearly all actives have a fitted effect of over 60% in size
Procedure, shortened: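 Signal comes from luciferase acting on luciferin released by CYP2C19-mediated hydroxylation of Luciferin-H EGE, 10uM (KM). Assay mix: 5nM enzyme, 50mM KPO4; 60 min at 37C with NADPH regeneration. Data normalized against 57uM ketoconazole.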

[16] = target: Cytochrome P450 3A4 (Homo sapiens) (UniProt P08684); experiment: qHTS Assay for Activators of Cytochrome P450 3A4 (AID 885); settings: recombinant CYP3A4, Luciferin-PPXE luminescence, 60 min; series mostly up to 57.1 µM; further: nearly all actives have a fitted effect of over 65% in size
Procedure, shortened: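 Luminescent readout of luciferin formed from 25 uM Luciferin-PPXE (KM level) by 20 nM CYP3A4 in 200 mM KPO4, with 60 min NADPH-driven reaction at room temperature after 10 min compound exposure. Ketoconazole (57 uM) defined 100% inhibition.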

[17] = target: Cytochrome P450 3A4 (Homo sapiens) (UniProt P08684); experiment: qHTS Assay for Inhibitors and Substrates of Cytochrome P450 3A4 (AID 884); settings: recombinant CYP3A4, Luciferin-PPXE luminescence; series mostly up to 57.1 µM; further: nearly all actives have a fitted effect of over 50% in size; further: potency means the concentration at half of the fitted maximal effect
Procedure, shortened: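 Luminescent readout of luciferin produced by CYP3A4 (20 nM) dealkylation of Luciferin-PPXE, 25 uM (its KM). NADPH-driven reaction ran 60 min at RT after 10 min compound preincubation; data scaled to 57 uM ketoconazole as 100% inhibition.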

[18] = measured here: cell count channel max response
[19] = measured here: lipid channel max response

Ubiquitin carboxyl-terminal hydrolase 1 (Homo sapiens), sequence (O94782 whole entry, looked up): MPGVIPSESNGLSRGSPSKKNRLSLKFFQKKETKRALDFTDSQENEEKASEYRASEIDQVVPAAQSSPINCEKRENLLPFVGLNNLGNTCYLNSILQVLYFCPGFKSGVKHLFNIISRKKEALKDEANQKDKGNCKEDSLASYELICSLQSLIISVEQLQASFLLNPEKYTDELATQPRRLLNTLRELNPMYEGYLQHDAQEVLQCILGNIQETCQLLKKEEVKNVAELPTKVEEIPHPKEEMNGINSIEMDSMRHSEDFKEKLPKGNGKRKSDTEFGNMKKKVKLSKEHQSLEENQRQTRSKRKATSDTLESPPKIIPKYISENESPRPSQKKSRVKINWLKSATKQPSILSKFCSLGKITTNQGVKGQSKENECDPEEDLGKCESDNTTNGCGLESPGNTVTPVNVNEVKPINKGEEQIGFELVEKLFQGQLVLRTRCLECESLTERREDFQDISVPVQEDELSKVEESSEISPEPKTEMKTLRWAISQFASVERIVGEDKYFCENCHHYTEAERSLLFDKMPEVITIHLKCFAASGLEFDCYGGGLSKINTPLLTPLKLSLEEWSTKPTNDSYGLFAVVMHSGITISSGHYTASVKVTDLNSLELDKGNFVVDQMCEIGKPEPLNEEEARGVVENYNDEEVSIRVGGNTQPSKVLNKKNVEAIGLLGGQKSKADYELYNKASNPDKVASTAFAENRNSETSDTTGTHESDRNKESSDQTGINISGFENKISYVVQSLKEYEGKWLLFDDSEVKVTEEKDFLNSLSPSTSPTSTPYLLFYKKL
Cytochrome P450 3A4 (Homo sapiens), sequence (P08684 whole entry, looked up): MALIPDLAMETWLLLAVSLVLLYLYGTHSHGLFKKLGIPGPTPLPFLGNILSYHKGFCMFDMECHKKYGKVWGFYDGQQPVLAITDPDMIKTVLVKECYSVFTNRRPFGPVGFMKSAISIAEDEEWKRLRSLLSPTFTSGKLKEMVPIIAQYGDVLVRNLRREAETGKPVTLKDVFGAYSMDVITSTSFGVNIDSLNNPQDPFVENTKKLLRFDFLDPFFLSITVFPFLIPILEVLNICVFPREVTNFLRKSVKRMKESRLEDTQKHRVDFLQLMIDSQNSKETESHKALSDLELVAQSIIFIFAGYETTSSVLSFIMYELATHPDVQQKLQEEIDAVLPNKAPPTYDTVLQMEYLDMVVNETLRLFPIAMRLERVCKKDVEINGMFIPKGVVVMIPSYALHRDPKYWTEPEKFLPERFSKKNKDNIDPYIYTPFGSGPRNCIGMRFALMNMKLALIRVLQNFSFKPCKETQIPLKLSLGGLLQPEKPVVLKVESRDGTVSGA
Glucocorticoid receptor (Homo sapiens), sequence (P04150 whole entry, looked up, the tested form may be a part): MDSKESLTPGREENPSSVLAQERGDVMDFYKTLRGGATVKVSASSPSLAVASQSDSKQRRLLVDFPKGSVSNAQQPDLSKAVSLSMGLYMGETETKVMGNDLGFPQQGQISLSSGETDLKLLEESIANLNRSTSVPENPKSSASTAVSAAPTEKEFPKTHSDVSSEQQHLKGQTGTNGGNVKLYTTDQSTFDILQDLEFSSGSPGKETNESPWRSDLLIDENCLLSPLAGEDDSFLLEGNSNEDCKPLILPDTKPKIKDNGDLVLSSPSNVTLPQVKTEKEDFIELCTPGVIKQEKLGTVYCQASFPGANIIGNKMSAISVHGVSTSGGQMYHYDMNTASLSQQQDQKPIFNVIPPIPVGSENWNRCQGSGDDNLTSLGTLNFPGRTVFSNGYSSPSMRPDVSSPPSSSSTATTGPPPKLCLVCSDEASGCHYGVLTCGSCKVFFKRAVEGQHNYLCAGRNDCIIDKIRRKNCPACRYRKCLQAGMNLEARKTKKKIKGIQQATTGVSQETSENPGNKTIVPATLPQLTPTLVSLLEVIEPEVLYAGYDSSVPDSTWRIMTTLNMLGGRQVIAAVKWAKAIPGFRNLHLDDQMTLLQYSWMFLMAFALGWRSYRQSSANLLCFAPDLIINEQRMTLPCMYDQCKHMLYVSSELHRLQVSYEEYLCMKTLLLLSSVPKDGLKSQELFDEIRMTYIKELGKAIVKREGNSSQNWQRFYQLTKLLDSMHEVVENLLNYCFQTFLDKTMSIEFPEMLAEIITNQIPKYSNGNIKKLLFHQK
Cytochrome P450 1A2 (Homo sapiens), sequence (P05177 whole entry, looked up): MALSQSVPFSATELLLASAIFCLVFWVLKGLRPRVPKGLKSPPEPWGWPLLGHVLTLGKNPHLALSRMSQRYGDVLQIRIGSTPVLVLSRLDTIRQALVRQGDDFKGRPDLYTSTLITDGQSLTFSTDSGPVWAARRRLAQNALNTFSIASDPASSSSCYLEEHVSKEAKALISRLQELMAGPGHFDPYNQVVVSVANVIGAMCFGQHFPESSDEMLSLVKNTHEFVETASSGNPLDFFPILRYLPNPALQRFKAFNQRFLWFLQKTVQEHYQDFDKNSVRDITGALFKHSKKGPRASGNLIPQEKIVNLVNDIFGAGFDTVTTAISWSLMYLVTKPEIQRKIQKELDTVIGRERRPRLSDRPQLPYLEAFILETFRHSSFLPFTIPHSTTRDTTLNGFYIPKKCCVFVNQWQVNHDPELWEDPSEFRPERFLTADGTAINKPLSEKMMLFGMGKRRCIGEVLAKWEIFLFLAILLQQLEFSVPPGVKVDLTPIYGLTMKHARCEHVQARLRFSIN
3',5'-cyclic-AMP phosphodiesterase 4B (Homo sapiens), sequence (Q07343 whole entry, looked up): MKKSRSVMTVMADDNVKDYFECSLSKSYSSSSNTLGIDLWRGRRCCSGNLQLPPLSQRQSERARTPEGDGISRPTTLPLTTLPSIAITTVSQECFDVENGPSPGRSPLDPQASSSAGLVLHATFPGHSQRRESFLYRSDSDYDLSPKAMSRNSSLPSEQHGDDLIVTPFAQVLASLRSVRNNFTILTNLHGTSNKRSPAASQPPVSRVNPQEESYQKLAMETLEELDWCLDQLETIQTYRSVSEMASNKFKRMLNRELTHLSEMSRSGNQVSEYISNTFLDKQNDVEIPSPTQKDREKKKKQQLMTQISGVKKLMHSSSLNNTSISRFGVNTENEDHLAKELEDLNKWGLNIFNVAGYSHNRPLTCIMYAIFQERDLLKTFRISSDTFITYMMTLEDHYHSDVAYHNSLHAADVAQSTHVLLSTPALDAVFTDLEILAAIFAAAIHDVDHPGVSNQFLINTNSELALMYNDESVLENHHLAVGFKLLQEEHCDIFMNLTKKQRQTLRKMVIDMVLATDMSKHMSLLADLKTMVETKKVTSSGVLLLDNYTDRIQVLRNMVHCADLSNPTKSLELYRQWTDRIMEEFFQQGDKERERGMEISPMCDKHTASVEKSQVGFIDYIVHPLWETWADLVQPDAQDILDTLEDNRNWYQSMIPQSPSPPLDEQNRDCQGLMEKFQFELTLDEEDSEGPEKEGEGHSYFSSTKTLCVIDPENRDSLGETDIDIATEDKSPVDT
Lysosomal acid glucosylceramidase (Homo sapiens), sequence (P04062 whole entry, looked up): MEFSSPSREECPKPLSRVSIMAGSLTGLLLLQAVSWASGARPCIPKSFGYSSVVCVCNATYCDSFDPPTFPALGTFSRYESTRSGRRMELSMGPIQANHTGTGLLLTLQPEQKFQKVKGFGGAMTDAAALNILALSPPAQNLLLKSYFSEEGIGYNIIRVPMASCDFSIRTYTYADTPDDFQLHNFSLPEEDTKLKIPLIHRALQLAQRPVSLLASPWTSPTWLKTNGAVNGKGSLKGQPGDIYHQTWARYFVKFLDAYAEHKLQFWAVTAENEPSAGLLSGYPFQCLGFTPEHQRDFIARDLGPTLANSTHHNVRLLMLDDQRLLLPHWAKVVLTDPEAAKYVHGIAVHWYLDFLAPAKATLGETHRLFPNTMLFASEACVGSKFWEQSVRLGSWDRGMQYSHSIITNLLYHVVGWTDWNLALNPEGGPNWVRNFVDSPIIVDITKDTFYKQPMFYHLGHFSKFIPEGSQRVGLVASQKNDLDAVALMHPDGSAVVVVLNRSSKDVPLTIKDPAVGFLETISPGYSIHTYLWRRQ
Cytochrome P450 2C19 (Homo sapiens), sequence (P33261 whole entry, looked up): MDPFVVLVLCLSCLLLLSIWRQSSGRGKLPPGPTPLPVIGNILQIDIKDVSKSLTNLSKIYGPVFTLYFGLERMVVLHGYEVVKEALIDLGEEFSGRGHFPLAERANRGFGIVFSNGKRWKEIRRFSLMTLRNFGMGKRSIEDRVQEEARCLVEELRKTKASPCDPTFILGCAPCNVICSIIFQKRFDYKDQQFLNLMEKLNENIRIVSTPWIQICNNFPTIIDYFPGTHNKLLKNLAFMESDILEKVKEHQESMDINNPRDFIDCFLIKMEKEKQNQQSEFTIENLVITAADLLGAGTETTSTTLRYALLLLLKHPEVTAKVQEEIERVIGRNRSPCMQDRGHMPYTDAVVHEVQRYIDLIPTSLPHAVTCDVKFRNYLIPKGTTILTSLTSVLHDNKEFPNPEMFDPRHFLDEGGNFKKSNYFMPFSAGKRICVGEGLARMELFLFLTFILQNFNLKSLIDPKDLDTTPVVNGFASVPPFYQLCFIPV

Structure (SMILES) | Potency [1] | activity change, negative = inhibition [2] | Potency [3] | activity change, negative = inhibition [4] | activity, negative = inhibition [5] | Potency [6] | Potency [7] | outcome [8] | Potency [9] | outcome [10] | outcome [11] | activity change, negative = inhibition [12] | max response [12, 18] [%] | max response [12, 19] [%] | Potency [13] | Potency [14] | Potency [15] | Potency [16] | Potency [17]
c1cncc(CNc2cc(-c3ccc4c(c3)OCO4)ncn2)c1 | > 11.4 µM (inactive) | -7.3% (inactive) | 0.251 µM (active) | 11.5% (inactive) | 3.19% (inactive) | > 46 µM (inactive) | > 46 µM (inactive) | inactive | inactive | inactive | inactive | 11.7% (inactive) | 14 | 18.9 | inactive | inactive | – | – | –
CN(Cc1ccco1)c1cc(-c2ccccc2Cl)ncn1 | > 11.4 µM (inactive) | -3.34% (inactive) | 2.51 µM (active) | -22.4% (inactive) | 5.83% (inactive) | > 46 µM (inactive) | > 46 µM (inactive) | inactive | inactive | inactive | inactive | 6.03% (inactive) | -2.55 | 5.54 | inactive | inactive | 7.94 µM (active) | – | –
c1nc(NC2CCNCC2)c2cc(-c3ccc4c(c3)OCO4)ccc2n1 | > 11.4 µM (inactive) | 7.44% (inactive) | 12.6 µM (active) | 15.7% (inactive) | 2.23% (inactive) | > 46 µM (inactive) | > 46 µM (inactive) | inactive | inactive | inactive | inactive | 6.44% (inactive) | 1.52 | 6.41 | inactive | inactive | – | inactive | –
COc1ccccc1-c1cncnc1-n1ccnc1 | > 11.4 µM (inactive) | -7.86% (inactive) | 12.6 µM (active) | 1.61% (inactive) | 10.2% (inactive) | > 46 µM (inactive) | > 46 µM (inactive) | inactive | inactive | inactive | inactive | 7.28% (inactive) | 19.4 | 28.5 | inactive | inactive | – | – | inactive
c1cncc(-c2cncnc2-n2ccnc2)c1 | > 11.4 µM (inactive) | 7.52% (inactive) | 20 µM (active) | -6.63% (inactive) | 0.845% (inactive) | > 46 µM (inactive) | > 46 µM (inactive) | inactive | inactive | inactive | inactive | 7.84% (inactive) | 7.56 | 17.5 | inactive | inactive | – | inactive | 7.94 µM (active)
CN(C)Cc1ccccc1-c1nccc(N(C)C)n1 | > 11.4 µM (inactive) | 23.3% (inactive) | 12.6 µM (active) | -0.313% (inactive) | 10.1% (inactive) | > 46 µM (inactive) | > 46 µM (inactive) | inactive | inactive | inactive | inactive | 2.35% (inactive) | 4.56 | 7.89 | inactive | inactive | – | inactive | –
CN(C)c1ccnc(-c2ccccc2C(F)(F)F)n1 | > 11.4 µM (inactive) | 24.2% (inactive) | 7.94 µM (active) | 6.88% (inactive) | 1.29% (inactive) | > 46 µM (inactive) | > 46 µM (inactive) | inactive | inactive | inactive | inactive | 5.14% (inactive) | 11.7 | 18.9 | inactive | inactive | – | – | inactive
CN1CCN(c2cc(-c3ccc(N(C)C)cc3)ncn2)CC1 | > 11.4 µM (inactive) | -7.42% (inactive) | 2.51 µM (active) | -7.21% (inactive) | 2.2% (inactive) | > 46 µM (inactive) | > 46 µM (inactive) | inactive | inactive | inactive | inactive | 8.21% (inactive) | 7.68 | 16.4 | inactive | inactive | – | – | –
Cc1nc2cnc(N3CCOCC3)nc2n(CCC#N)c1=O | > 11.4 µM (inactive) | 2.45% (inactive) | 12.6 µM (active) | -9.52% (inactive) | 21.2% (inactive) | > 9.22 µM (inactive) | > 46 µM (inactive) | inactive | – | – | – | 5.38% (inactive) | 1.22 | 11.9 | – | inactive | – | – | –
COc1ccc(CNc2ccnc(-c3ccccc3C(F)(F)F)n2)c(OC)c1 | > 11.4 µM (inactive) | -17.1% (inactive) | 15.8 µM (active) | -5.1% (inactive) | 1.22% (inactive) | > 46 µM (inactive) | > 46 µM (inactive) | inactive | inactive | inactive | inactive | 6.23% (inactive) | 3.1 | 8.88 | 11.2 µM (active) | inactive | – | inactive | 3.16 µM (active)
COCCNc1cc(-c2ccccc2C(F)(F)F)ncn1 | > 11.4 µM (inactive) | 1.05% (inactive) | 15.8 µM (active) | 1.43% (inactive) | 11% (inactive) | > 46 µM (inactive) | > 46 µM (inactive) | inactive | inactive | inactive | inactive | 7.86% (inactive) | 16.6 | 25.3 | inactive | inactive | 7.94 µM (active) | – | inactive

Reference: PubChem BioAssay (NCATS)
